The values below come from ChEMBL document CHEMBL3988442, “University of Dundee, Small-Polar-MMV Screening Library” (2021).

For this assay, the system named is Trypanosoma brucei. As to the kind of experiment: Trypanosoma brucei 72 hour study. The assay is classed as functional, organism-based. On the set-up: scale not given: in the data most compounds retested in dose-response had high values.

Among all 66,000 compounds or so, about 960 (1.5%) showed an effect of 50% or more. For the sample, strong results were picked, then their nearest neighbours and some compounds at random.

On to `Cl.Cl.Cn1cc(C(=O)NCc2cncc3c2CCN(CC2CC2)C3)cn1`, for which, for the setting “30.3 µM, […]”, the “Percent Effect” value is listed as -27.13%.

Turning to `CN(Cc1ccncc1)C(CO)c1cccc(F)c1` (stereo not drawn), under “30 µM, 30.03 µM”, the “Percent Effect” value is on record as -28.86%.

Consider `O=C(Nc1ccc2c(c1)C(=O)NC2)c1ccc(S(=O)(=O)C(F)(F)F)cc1`, for which the “Percent Effect” value (30.3 µM, […]) is reported as 11.83%.

Regarding `Cc1[nH]c2ccccc2c1-c1ccnc(N[C@@H](C)CO)n1`, under “30.3 µM, […]”, the “Percent Effect” value was 24.23%.

In the case of `Cc1[nH]c2ccccc2c1-c1ccnc(N[C@H](CO)CC(C)C)n1`, the “Percent Effect” value (30.3 µM, […]) is reported as 57.39%.

With `Cc1[nH]c2ccccc2c1-c1ccnc(N[C@@H](CO)C(C)C)n1`, the “Percent Effect” value (30.3 µM, […]) is 11.27%.

In the case of `CC(C)c1[nH]c2ncccc2c1CN1CCOCC1.Cl`, under “30.3 µM, […]”, the “Percent Effect” value is -24.02%.

`CN(C)CCN1CCOCC2(C1)CN(Cc1ccsc1)CCO2.O=C(O)C(F)(F)F.O=C(O)C(F)(F)F.O=C(O)C(F)(F)F` (stereo not drawn): the “Percent Effect” value (30 µM, 30.03 µM) is 38.01%.

With `Cc1ccccc1N1CCN(c2cc(N(C)C)ncn2)C(C)C1` (stereo not drawn), the “Percent Effect” value (30 µM, 30.03 µM) was 6.135%.

As for `Cc1ccc(N2CCN(c3ccccc3C)CC2C)nn1` (stereo not drawn), the “Percent Effect” value (30 µM, 30.03 µM) is -104.7%.

Regarding `Cc1ccccc1N1CCN(c2ccncn2)C(C)C1` (stereo not drawn), the “Percent Effect” value (30 µM, 30.03 µM) is reported as 96.97%.

With `Cc1noc(C)c1-c1cccc(C2CN(CC(=O)N(C)C)CCO2)n1.O=CO` (stereo not drawn), under “30.3 µM, […]”, the “Percent Effect” value is -10.64%.

In the case of `Cc1nc(CN2CCC3(CCN(Cc4nccn4C)CC3)C2=O)cs1.O=C(O)C(F)(F)F.O=C(O)C(F)(F)F`, the “Percent Effect” value (30.3 µM, […]) was -13.64%.

In the case of `O=C(O)C(F)(F)F.O=C1C[C@H]2[C@@H](CCN2C(=O)Cc2ccccc2)N1Cc1cccnc1`, the “Percent Effect” value (30.3 µM, […]) is listed as -5.465%.

With `O=C(O)C(F)(F)F.O=C([C@H]1CCCO1)N1CCOC2(CCCN(c3ncccc3F)C2)C1` (stereo partly drawn), the “Percent Effect” value (30.3 µM, […]) worked out at 1.881%.

With `Fc1cccc(CN2CCC(c3n[nH]c4ncccc34)CC2)c1F`, under “30.3 µM, […]”, the “Percent Effect” value was determined as 18.42%.

Consider `Fc1ccc(F)c(CN2CCC(c3n[nH]c4ncccc34)CC2)c1.O=C(O)CC(O)(CC(=O)O)C(=O)O`, for which the “Percent Effect” value (30.3 µM, […]) is on record as 65.45%.

As to `O=C(O)CC(O)(CC(=O)O)C(=O)O.c1cnc2[nH]nc(C3CCN(Cc4ccsc4)CC3)c2c1`, under “30.3 µM, […]”, the “Percent Effect” value is on record as -1.78%.

On to `Cc1ccccc1OC1CCN(CC(=O)Nc2c(C)nn(C)c2C)CC1`, for which, under “30.3 µM, […]”, the “Percent Effect” value was 11.58%.

Regarding `COCCC(=O)N1CC2(CCN(Cc3ccoc3)C2)C1`, for the setting “30 µM, 30.03 µM”, the “Percent Effect” value was -24.51%.

As to `O=C(O)C(F)(F)F.O=C(O)C(F)(F)F.c1ccc(CN2CCOCC3(CCN(C4CCOCC4)C3)C2)cc1` (stereo not drawn), under “30.3 µM, […]”, the “Percent Effect” value was -34.62%.

With `Cc1cccc(CN2Cc3nccn3CC(CN3CCOCC3)C2)c1.O=C(O)C(F)(F)F.O=C(O)C(F)(F)F` (stereo not drawn), for the setting “30 µM, 30.03 µM”, the “Percent Effect” value is on record as 58.02%.

Regarding `Cc1noc(C)c1CN1Cc2nccn2CC(CN2CCOCC2)C1.O=C(O)C(F)(F)F.O=C(O)C(F)(F)F` (stereo not drawn), the “Percent Effect” value (30 µM, 30.03 µM) is on record as 27.27%.

In the case of `Cc1cccc(CN2CCOCC3(CCN(C4CCOCC4)C3)C2)c1.O=C(O)C(F)(F)F.O=C(O)C(F)(F)F` (stereo not drawn), where the note is “30 µM, 30.03 µM”, the “Percent Effect” value is recorded as 52.28%.

As for `Fc1cccc(CN2CCOCC3(CCN(C4CCOCC4)C3)C2)c1.O=C(O)C(F)(F)F.O=C(O)C(F)(F)F` (stereo not drawn), the “Percent Effect” value (30 µM, 30.03 µM) is given as 30.04%.

For `Fc1ccc(CN2Cc3nccn3CC(CN3CCOCC3)C2)cc1.O=C(O)C(F)(F)F.O=C(O)C(F)(F)F` (stereo not drawn), where the note is “30 µM, 30.03 µM”, the “Percent Effect” value is reported as 39.42%.

For `CCC(C(=O)Nc1ccc2c(C)n[nH]c2c1)N1CCCC1=O` (stereo not drawn), the “Percent Effect” value (30 µM, 30.03 µM) was 6.301%.

Take `CCN1N=C(C(=O)N2CCCC(c3nc(C)cs3)C2)CCC1=O` (stereo not drawn): the “Percent Effect” value is -15.61% (30.3 µM, […]) and -12.74% (10 mM, 10 mM as filed; unlikely as a test dose).

On to `O=C(C1CCOC1)N1CCN(CCn2cccn2)c2ncccc2C1.O=C(O)C(F)(F)F` (stereo not drawn), for which the “Percent Effect” value (30.3 µM, […]) is recorded as -86.89%.

`O=C(O)C(F)(F)F.O=C(O)C(F)(F)F.O=C(O)C(F)(F)F.c1ccc(CO[C@H]2CO[C@@]3(CCCN(Cc4cccnc4)C3)C2)nc1`: the “Percent Effect” value (30 µM, 30.03 µM) is on record as -28.27%.

Regarding `CN1CCN(C(=O)c2cc3sccc3n2Cc2ccccc2)CC1`, the “Percent Effect” value (30.3 µM, […]) is 20.51%.

Take `CN1CCN(C(=O)c2cc3sccc3n2Cc2ccc(Cl)cc2)CC1`: for the setting “30.3 µM, […]”, the “Percent Effect” value is 99.49%.

Consider `CN1CCN(C(=O)c2cc3sccc3n2Cc2ccccc2Cl)CC1`, for which the “Percent Effect” value (30.3 µM, […]) was 25.89%.

On to `CC1CCCN(Cc2c(C3CC3)n(CC(=O)N(C)C)c3ncccc23)C1.Cl` (stereo not drawn), for which the “Percent Effect” value (30.3 µM, […]) is given as -32.63%.

For the molecule `N#CCCN(CC1CCCO1)C(=O)c1ccsc1` (stereo not drawn), the “Percent Effect” value (30.3 µM, […]) was determined as 16.66% and the “Percent Effect” value (10 mM, 10 mM as filed; unlikely as a test dose) is given as -43.52%.

For `O=C(CN(CC(O)c1ccc(F)cc1)C1CC1)NCc1cccs1` (stereo not drawn), the “Percent Effect” value (30 µM, 30.03 µM) is given as -22.68%.

With `COc1ccc(F)cc1CN1CCCC1Cn1nc(C)nc1C` (stereo not drawn), the “Percent Effect” value (10 µM) was -21.11%.

In the case of `Cc1nc(C)n(CC2CCCN2Cc2nc3ccccc3nc2C)n1` (stereo not drawn), the “Percent Effect” value (30 µM, 30.03 µM) was -3.332%.

Take `COc1c(C)cnc(CN2CCCC2c2noc(C3CC3)n2)c1C` (stereo not drawn): the “Percent Effect” value (30 µM, 30.03 µM) is on record as -15.93%.

As to `Cc1cnn(CC2CCCCN2Cc2nc(C)c3ccccc3n2)c1` (stereo not drawn), the “Percent Effect” value is, setting by setting: (30.3 µM, […]) -8.505%; (10 mM, 10 mM as filed; unlikely as a test dose) -58.92%.

With `COc1ccc(C)cc1CN1CCCC1Cn1nc(C)nc1C` (stereo not drawn), the “Percent Effect” value (30 µM, 30.03 µM) was 103.3%.

As to `Cc1cnn(CC2CCCN2Cc2nc(C)c3ccccc3n2)c1` (stereo not drawn), the “Percent Effect” value (30.3 µM, […]) is reported as 99.14% and the “Percent Effect” value (10 mM, 10 mM as filed; unlikely as a test dose) is -68.59%.

Turning to `COc1ccc(C)cc1CN1CCCC1c1noc(C2CC2)n1` (stereo not drawn), where the note is “30 µM, 30.03 µM”, the “Percent Effect” value was 105.3%.

Turning to `COc1ccc(CN2CCCC2Cn2nc(C)nc2C)cc1F` (stereo not drawn), the “Percent Effect” value (30 µM, 30.03 µM) stood at 13.69%.

Take `Cc1nc(CN2CCCC2Cn2cccn2)nc2ccccc12` (stereo not drawn): the “Percent Effect” value (30 µM, 30.03 µM) was -97.44%.

Regarding `Cc1cc(CN2CCCC2c2noc(C3CC3)n2)c2ccccc2n1` (stereo not drawn), where the note is “30 µM, 30.03 µM”, the “Percent Effect” value came to 8.829%.

Turning to `Cc1nc(C)n(CC2CCCN2Cc2nc(N)c3ccccc3n2)n1` (stereo not drawn), the “Percent Effect” value (30 µM, 30.03 µM) is reported as -26.66%.

As to `Cc1nc(C)n(CC2CCCN2Cc2nc(C)c3ccccc3n2)n1` (stereo not drawn), the “Percent Effect” value (10 µM) is on record as -1.729% and the “Percent Effect” value (30.3 µM, […]) came to 68.42%.
